# The entries come from a sample that favours hits as a whole.
# FECH block = inhibitors of human ferrochelatase. P22830. purified FECH, Ni-mesoporphyrin absorbance 550 nm. calls only at 10 µM (by protocol). hit rate 3.3% among 20,000;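 active = enzyme reaction rate more than 3 SD below the solvent-only control wells on the same plate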;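 also: lower slope than DMSO wells means FECH inhibition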
# Target sequence (P22830 whole entry, looked up): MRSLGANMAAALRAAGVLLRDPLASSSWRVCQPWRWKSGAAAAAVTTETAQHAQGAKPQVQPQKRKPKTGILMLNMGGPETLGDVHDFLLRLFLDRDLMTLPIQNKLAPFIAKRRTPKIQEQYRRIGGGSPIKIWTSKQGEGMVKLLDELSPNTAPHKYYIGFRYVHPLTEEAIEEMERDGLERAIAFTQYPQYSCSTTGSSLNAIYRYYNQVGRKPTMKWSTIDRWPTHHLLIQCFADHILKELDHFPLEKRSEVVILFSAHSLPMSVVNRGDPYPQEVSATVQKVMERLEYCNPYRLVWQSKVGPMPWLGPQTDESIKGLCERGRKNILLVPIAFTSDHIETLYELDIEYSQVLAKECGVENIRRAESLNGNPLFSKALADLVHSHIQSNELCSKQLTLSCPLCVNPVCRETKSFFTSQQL
# An asterisk follows results filed as active; i = inactive; + = active, no number.
SMILES,FECH block
CC(C)c1ccc2c(c1)-c1ccccc1S(=O)(=O)N2CC(=O)NCCCN1CCOCC1,i
Cc1ccc(S(=O)(=O)NCCn2c(C(F)(F)F)nc3cccnc32)c(C)c1,+
c1ccc(-c2nc3c(s2)CCCC3)c(CN2CCOCC2)c1,i
Cc1cc(C)n(-c2ccc(F)cc2CN2C[C@H](N)C[C@H]2C(=O)NC(C)C)n1,i
CCc1cc(CN(C)C(=O)CN2CCOc3ccccc3C2)on1,i
Cc1ccc(-c2nc3cccnc3n2CCNS(=O)(=O)c2ccc(Cl)cc2)cc1,i
CCc1c(C)nc2ncnn2c1Sc1ccccc1NC(=O)c1ccc(OC)c(OC)c1,i
COc1ccc(CNc2nc3nc(CNc4cccc(C)c4C)cc(=O)n3[nH]2)cc1,i
COc1ccc(OCC(=O)Nc2cccc(OCc3cc(=O)n4ccc(C)cc4n3)c2)cc1,i
O=C(CN1CCCN(Cc2cccc(F)c2)S1(=O)=O)Nc1ccc(F)cc1,i
CCCc1c(C)nc2ncnn2c1Sc1ccc(NS(=O)(=O)c2cccc(Cl)c2)cc1,i
Cc1cc(N(C)C)nc(Nc2ccc(NC(=O)c3ccc(I)cc3)cc2)n1,i
O=S(=O)(NCc1ccccc1)N1CCCC(OCc2ccccn2)C1 (centres undefined),i
COc1ccc(Cl)cc1S(=O)(=O)NCCn1c(-c2ccc(C)cc2)nc2cccnc21,+
Cc1ccccc1-c1nc2nc(CNc3cccc(C(F)(F)F)c3)cc(=O)n2[nH]1,i
Cc1ccc(CN2c3ccccc3-c3nc(SCC(=O)Nc4ccc(F)c(Cl)c4)ncc3S2(=O)=O)cc1,+
Cc1ccc(C2(O)CCN(C(=O)C(c3ccccc3)n3cnnn3)CC2)nc1 (centres undefined),i
CCc1cccc(NC(=O)C2CCN(c3ccc(-c4cccs4)nn3)CC2)c1,i
O=C(CCC(=O)N1CCN(CC2CCCO2)CC1)NC1CCCC1 (centres undefined),+
Cc1cc(N(C)C)nc(Nc2ccc(NC(=O)c3cccs3)cc2)n1,i
CCc1cccc(N2C(=O)N(Cc3cc(F)cc(F)c3)c3ccccc3S2(=O)=O)c1,+
CCOC(=O)Cn1c(=O)n(-c2ccc(F)cc2)c2nc(-c3ccc(CC)cc3)nc(C(N)=O)c21,i
COc1ccccc1CNC(=O)c1[nH]cnc1C(=O)NC1CCCCC1,+
Cc1cc(C)n(CCNC(=O)c2cccc3ccnn23)c(=O)n1,i
CC1CCCN(c2ccc(C(N)=O)cc2-n2cnnc2)C1 (centres undefined),i
SMILES,FECH block
Cc1ccnc(CC(C)N(C)C(=O)CSc2nnc(C)s2)c1 (centres undefined),i
Cc1nc(CNC(=O)c2ccc(Cn3ccnc3)o2)nc2c1CCCC2,i
CCOc1ccccc1CN(C(=O)c1cn(CC)c2nc(C)ccc2c1=O)C1CC1,i
CN1CCCC2(CCN(C(=O)CCn3cncn3)C2)C1=O (centres undefined),i
Cc1ccc(-c2nc3cccnc3n2CCNS(=O)(=O)c2ccc(C(C)C)cc2)cc1,i
Cc1cccc(NCc2cc(=O)n3[nH]c(-c4ccccc4C)nc3n2)c1,+
Cc1cccc(S(=O)(=O)N2CCN(Cc3nc4cccnc4n3-c3ccccc3)CC2)c1,i
COc1ccccc1NC(=O)Nc1nc(CC(=O)NCc2ccccc2)cs1,i
Cc1cccc(C)c1NCc1cc(=O)n2[nH]c(NCc3ccc(F)cc3)nc2n1,i
O=C(NC1CCCCNC1=O)c1nc[nH]c1C(=O)NCc1ccccn1 (centres undefined),i
CO[C@@H]1c2ccccc2C2(CCN(CCCOc3ccccc3)CC2)[C@H]1O,i
COc1ccccc1NCc1cc(=O)n2[nH]c(-c3ccccc3C)nc2n1,i
CCCn1cnc2nc(CSc3ccccc3NC(=O)c3ccco3)cc(=O)n21,+
CCOC(=O)c1c(NC(=O)c2ccco2)sc2c1CCN(C(C)C)C2,i
Cc1ccc(C)c(OCc2cc(C(=O)NCc3nnc4n3CCC4)no2)c1,+
COC(=O)[C@@H]1C[C@@H](NC(=O)c2cc(N)ccn2)CN1C,i
Cc1cc(Nc2ccc(OC(=O)c3ccco3)cc2)n2nc(-c3cccnc3)nc2n1,+
Cc1nc(CN2CCN(C(=O)c3cnn(Cc4ccccc4)c3)CC2)no1,+
CC(C)CCNC(=O)C1CCN(c2ccc(-c3ccccc3)nn2)CC1,i
O=C(CSc1cc(N2CCCCC2)ncn1)NC1CCCC1,+
CCCNC(=O)c1nc[nH]c1C(=O)NCC1CCCCC1,i
COCC(C)NC(=O)CN1c2ccc(F)cc2-c2ccccc2S1(=O)=O (centres undefined),i
O=C(NCCN1N=C(c2ccccc2)CCC1=O)c1cccc2ccnn12,+
Cc1ccn2c(=O)cc(COc3cccc(NC(=O)COc4ccccc4)c3)nc2c1,i
Cc1ccc(S(=O)(=O)NCc2nc3cccnc3n2C(C)C)cc1,i
SMILES,FECH block
Cc1c(C(=O)NCCC2CN(C)CCO2)n(C)c2c(C)cccc12 (centres undefined),i
CCN(Cc1ccc(Cl)cc1)C(=O)Cc1nn[nH]n1,i
CC(C)c1nccn1CCCNC(=O)c1ccc(N2CCc3[nH]ncc3C2)nc1,i
Cc1ccc(NC(=O)N2CCC(n3cnc4cccnc43)CC2)cc1C,i
Cc1cccc(N(Cc2nc3nc(C)cc(C)n3n2)C(=O)c2ccccc2C)c1,+
Cc1ccccc1NC(=O)CN1C(=O)CC(c2ccccc2)=Nc2ccccc21,i
CCC1=C(c2ccc(OC)cc2)S(=O)(=O)N(CC(=O)NC(C)CCc2ccccc2)C1=O (centres undefined),i
CCn1c(CN2CCCn3nc(C(=O)OC)cc3C2)nc2ccccc21,i
COc1ccc(OC)c(S(=O)(=O)N2CCN(c3nc(C)cc(N4CCCC4)n3)CC2)c1,i
C=CCC(O)(CC=C)C(C)NC(=O)c1cc(=O)n(C)c(=O)n1C (centres undefined),i
COc1ccc(CNc2nc3nc(CNc4cc(Cl)ccc4OC)cc(=O)n3[nH]2)cc1,i
Cc1ccc(N2C(=O)N(Cc3cc(=O)n4ccccc4n3)c3ccccc3S2(=O)=O)cc1,i
CSc1cccc(NC(=O)CN2CCCN(Cc3cccc(C)c3)S2(=O)=O)c1,i
CN1CCCNC(=O)C12CCN(Cc1ccc(-n3ccnc3)cc1)CC2,i
CC(C)CCNC(=O)c1nc[nH]c1C(=O)NCc1cccc(C(F)(F)F)c1,i
O=C(NCCn1c(-c2ccncc2)nc2cccnc21)Nc1ccccc1Br,i
CCOc1ccccc1NC(=O)N1CCC(n2cnc3cccnc32)CC1,i
CN1CC(=O)N(CC(=O)Nc2ccc3c(c2)OCO3)c2ccccc2C1=O,+
CC(=O)c1ccc(NC(=O)CN2CCCN(Cc3cccc(C)c3)S2(=O)=O)cc1,i
CCC(NC(=O)c1ccccc1-n1cncn1)c1ccnn1C (centres undefined),i
Cc1c(C(=O)N2CCC3(CCNC(=O)CC3)CC2)cnc2cc(=O)[nH]n12,i
CCCc1c(C)nc2ncnn2c1Sc1ccc(NC(=O)c2ccccc2Cl)cc1,+
NS(=O)(=O)c1ccccc1NC(=O)NCc1ccc(F)cc1,+
CN(Cc1nc(-c2cccnc2)no1)Cc1ccc(C2CCCO2)s1 (centres undefined),i

# Assay outcomes deposited in PubChem BioAssay by Corson Lab, School of Medicine, Indiana University.
